Activity calls are given as the source filed them. The calls were made as follows: active = hit-call score of the fitted dose curve at least 0.9, where 1 is the maximum; inactive = score below 0.9.
Columns and labels:
[1] = target: Aryl hydrocarbon receptor (Homo sapiens) (UniProt P35869); experiment: ATG_Ahr_CIS: Attagene CIS-FACTORIAL HepG2 Assay for human Aryl Hydrocarbon Receptor (Ahr) (AID 2282930); details: HepG2 AhR cis-factorial reporter transcription; actives raise or lower the signal
Outline: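 Following 24 h of chemical dosing, transfected HepG2 liver cells with cis-driven reporter units were lysed for RNA; reporter mRNA was quantified via RT-PCR and capillary electrophoresis, and responses fitted bidirectionally from DMSO.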

[2] = ATG_BRE_CIS: Attagene CIS-FACTORIAL HepG2 Assay for human Bone Morphogenetic Protein (BMP) Response Element (BRE) (AID 2282933); details: HepG2 BMP response element reporter, Attagene transcription factor profiling; actives raise or lower the signal
Outline: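 A HepG2 multiplex reporter system measured inducible reporter mRNA 24 h post-dosing. Detection: RT-PCR, 6-FAM primer extension, HpaI digestion, capillary electrophoresis. Activity fitted bidirectionally relative to DMSO.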

[3] = ATG_E_Box_CIS: Attagene CIS-FACTORIAL HepG2 Assay for human Enhancer Box (E-box) (AID 2282936); details: HepG2 E-box cis-reporter transcription, actives raise or lower the signal
Outline: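 Measured 24 h post-dosing in HepG2 cells transfected with multiple cis-regulated reporter units, signal being reporter mRNA induction detected by fluorescent RT-PCR with capillary electrophoresis; gain or loss fitted against DMSO.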

[4] = target: Hypoxia-inducible factor 1-alpha (Homo sapiens) (UniProt Q16665); experiment: ATG_HIF1a_CIS: Attagene CIS-FACTORIAL HepG2 Assay for human Hypoxia Inducible Factor 1 (HIF1A) (AID 2282951); details: HepG2 Attagene cis-factorial HIF1a reporter transcription; actives raise or lower the signal
Sequence of Hypoxia-inducible factor 1-alpha (Homo sapiens) (Q16665 whole entry, looked up): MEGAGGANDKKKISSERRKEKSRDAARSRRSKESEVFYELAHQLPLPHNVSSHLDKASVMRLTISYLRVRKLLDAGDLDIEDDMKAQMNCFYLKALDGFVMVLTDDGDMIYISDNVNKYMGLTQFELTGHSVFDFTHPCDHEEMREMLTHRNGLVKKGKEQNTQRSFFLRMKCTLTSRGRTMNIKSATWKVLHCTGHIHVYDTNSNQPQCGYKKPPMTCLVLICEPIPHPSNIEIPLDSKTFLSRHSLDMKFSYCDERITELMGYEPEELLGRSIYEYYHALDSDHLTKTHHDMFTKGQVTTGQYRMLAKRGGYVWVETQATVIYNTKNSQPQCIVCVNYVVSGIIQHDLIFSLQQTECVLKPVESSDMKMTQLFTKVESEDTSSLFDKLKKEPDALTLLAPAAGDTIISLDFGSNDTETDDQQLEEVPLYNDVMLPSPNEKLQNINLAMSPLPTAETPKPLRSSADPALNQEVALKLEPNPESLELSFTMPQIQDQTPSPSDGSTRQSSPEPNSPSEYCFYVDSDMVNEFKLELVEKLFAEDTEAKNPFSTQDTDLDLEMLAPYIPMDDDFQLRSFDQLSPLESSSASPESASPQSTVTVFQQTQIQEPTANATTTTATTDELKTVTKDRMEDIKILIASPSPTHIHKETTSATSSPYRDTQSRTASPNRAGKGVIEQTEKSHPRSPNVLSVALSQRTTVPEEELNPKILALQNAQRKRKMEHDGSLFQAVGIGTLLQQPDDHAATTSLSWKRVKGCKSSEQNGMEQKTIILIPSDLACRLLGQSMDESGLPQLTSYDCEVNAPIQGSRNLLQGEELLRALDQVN
Outline: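 HepG2 cells transiently transfected with multiple cis-regulated reporter transcription units measure endogenous transcription factor activity. After 24 h exposure, reporter mRNA is quantified by RT-PCR with 6-FAM labelling, HpaI digestion and capillary electrophoresis. Bidirectional fitting against DMSO.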

[5] = target: Heat shock factor protein 1 (Homo sapiens) (UniProt Q00613); experiment: ATG_HSE_CIS: Attagene CIS-FACTORIAL HepG2 Assay for human Heat Shock Transcription Factor 1 (HSE) (AID 2282953); details: HepG2 HSE cis-reporter, Attagene RNA transcription; actives raise or lower the signal
Sequence of Heat shock factor protein 1 (Homo sapiens) (Q00613 whole entry, looked up): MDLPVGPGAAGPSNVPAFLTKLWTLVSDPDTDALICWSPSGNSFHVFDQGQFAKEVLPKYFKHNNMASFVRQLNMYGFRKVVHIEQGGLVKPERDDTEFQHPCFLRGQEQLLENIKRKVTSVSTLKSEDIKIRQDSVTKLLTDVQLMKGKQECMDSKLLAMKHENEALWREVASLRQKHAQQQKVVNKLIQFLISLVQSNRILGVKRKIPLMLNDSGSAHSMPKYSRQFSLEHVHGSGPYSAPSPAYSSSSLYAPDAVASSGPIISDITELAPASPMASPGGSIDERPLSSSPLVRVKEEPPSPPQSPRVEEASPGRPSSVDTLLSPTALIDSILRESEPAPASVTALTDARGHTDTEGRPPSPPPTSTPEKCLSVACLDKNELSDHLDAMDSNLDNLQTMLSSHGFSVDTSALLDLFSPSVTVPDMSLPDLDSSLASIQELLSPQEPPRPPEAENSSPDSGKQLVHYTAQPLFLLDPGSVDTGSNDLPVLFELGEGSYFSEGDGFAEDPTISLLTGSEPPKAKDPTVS
Outline: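 Liver-derived HepG2 cells carry transiently introduced multiple reporter units governed by cis promoters. Reporter RNA measured 24 h post-dose through reverse transcription, PCR amplification, fluorescent labelling and capillary electrophoresis, normalised to DMSO.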

[6] = ATG_RORE_CIS: Attagene CIS-FACTORIAL HepG2 Assay for human RAR-related Orphan Receptor Element (RORE) (AID 2282959); details: HepG2 Attagene cis-factorial RORE reporter, mRNA; actives raise or lower the signal
Outline: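 HepG2 cells carrying transiently transfected cis-regulated reporter units; RORE-driven reporter mRNA quantified 24 h post-dosing by RT-PCR, 6-FAM primer extension, HpaI digestion and capillary electrophoresis. Bidirectional fit versus DMSO.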

[7] = ATG_Sox_CIS: Attagene CIS-FACTORIAL HepG2 Assay for human SRY-box transcription factor (SOX) (AID 2282960); details: HepG2 Attagene cis-factorial SOX reporter, mRNA; actives raise or lower the signal
Outline: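 HepG2 cells transiently transfected with multiple cis-regulated reporter units, then dosed for 24 h. Reporter mRNA quantified by RT-PCR, fluorescent labelling, HpaI digestion and capillary electrophoresis; bidirectional fit versus DMSO.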

[8] = ATG_SREBP_CIS: Attagene CIS-FACTORIAL HepG2 Assay for human Sterol Regulatory Element Binding (SREBP) (AID 2282962); details: HepG2 Attagene cis-factorial SREBP reporter, mRNA; actives raise or lower the signal
Outline: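 Readout: fluorescent reporter-transcript peaks resolved by capillary electrophoresis after RT-PCR. Cells were human HepG2 carrying transfected cis-promoter reporter constructs, dosed for 24 h. Gain or loss of signal was fitted against DMSO controls.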

[9] = target: Signal transducer and activator of transcription 3 (Homo sapiens) (UniProt P40763); experiment: ATG_STAT3_CIS: Attagene CIS-FACTORIAL HepG2 Assay for human Signal Transducer and Activator of Transcription 3 (STAT3) (AID 2282963); details: HepG2, Attagene cis-factorial STAT3 reporter transcription; actives raise or lower the signal
Sequence of Signal transducer and activator of transcription 3 (Homo sapiens) (P40763 whole entry, looked up): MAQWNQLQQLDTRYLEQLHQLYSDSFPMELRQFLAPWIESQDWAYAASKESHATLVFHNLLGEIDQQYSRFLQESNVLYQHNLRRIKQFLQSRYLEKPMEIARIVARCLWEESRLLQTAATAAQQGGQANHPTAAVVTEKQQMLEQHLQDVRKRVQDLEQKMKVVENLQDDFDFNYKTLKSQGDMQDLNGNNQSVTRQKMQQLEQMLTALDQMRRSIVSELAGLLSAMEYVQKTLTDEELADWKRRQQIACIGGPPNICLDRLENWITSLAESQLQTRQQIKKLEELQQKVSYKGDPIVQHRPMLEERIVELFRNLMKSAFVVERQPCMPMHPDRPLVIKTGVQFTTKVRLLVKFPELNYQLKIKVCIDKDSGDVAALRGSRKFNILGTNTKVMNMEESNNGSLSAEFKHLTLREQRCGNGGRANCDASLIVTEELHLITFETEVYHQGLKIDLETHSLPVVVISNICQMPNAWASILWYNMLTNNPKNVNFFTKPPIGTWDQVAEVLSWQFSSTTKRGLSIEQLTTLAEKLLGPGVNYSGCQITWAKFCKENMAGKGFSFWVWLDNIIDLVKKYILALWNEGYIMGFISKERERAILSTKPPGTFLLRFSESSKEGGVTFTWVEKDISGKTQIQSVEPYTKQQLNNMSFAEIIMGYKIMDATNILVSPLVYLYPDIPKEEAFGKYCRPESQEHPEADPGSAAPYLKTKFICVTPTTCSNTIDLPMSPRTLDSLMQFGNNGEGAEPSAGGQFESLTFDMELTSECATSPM
Outline: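 Uses human liver HepG2 transiently carrying cis-regulated reporter transcription units. Following 24 h dosing, reporter mRNA induction was detected by RT-PCR and capillary electrophoresis, analysed bidirectionally versus DMSO.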

[10] = ATG_TA_CIS: Attagene CIS-FACTORIAL HepG2 Assay for human TA Basal Promoter (AID 2282964); details: HepG2 Attagene CIS-factorial TA basal promoter reporter; actives raise or lower the signal
Outline: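 Background internal-marker endpoint from a 52-component HepG2 cis-reporter panel. Cells treated 24 h; reporter transcripts quantified via RT-PCR and CE fluorescence against DMSO baseline.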

[11] = ATG_TCF_b_cat_CIS: Attagene CIS-FACTORIAL HepG2 Assay for human T-Cell-Factor with beta-catenin (TCF/b-cat) (AID 2282965); details: HepG2 TCF/beta-catenin cis-reporter transcription, actives raise or lower the signal
Outline: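 In this cis-format system, transfected HepG2 cells report endogenous transcription factor activity. Readout after 24 h exposure is reporter transcript abundance from RT-PCR and capillary electrophoresis, analysed for gain or loss of signal versus DMSO.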

[12] = ATG_TGFb_CIS: Attagene CIS-FACTORIAL HepG2 Assay for human Transforming Growth Factor (TGF) (AID 2282967); details: HepG2 Attagene CIS TGFb reporter, mRNA transcription; actives raise or lower the signal
Outline: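 Liver HepG2 line, cis-factorial reporter panel, 24 h dosing. Quantitation: RT-PCR products labeled with 6-FAM, cut with HpaI, resolved by capillary electrophoresis; DMSO-referenced bidirectional analysis.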

[13] = target: X-box-binding protein 1 (Homo sapiens) (UniProt P17861); experiment: ATG_Xbp1_CIS: Attagene CIS-FACTORIAL HepG2 Assay for human X-box Binding Protein 1 (XBP1) (AID 2282972); details: HepG2 XBP1 cis-element reporter, Attagene multiplex; actives raise or lower the signal
Sequence of X-box-binding protein 1 (Homo sapiens) (P17861 whole entry, looked up, the tested form may be a part): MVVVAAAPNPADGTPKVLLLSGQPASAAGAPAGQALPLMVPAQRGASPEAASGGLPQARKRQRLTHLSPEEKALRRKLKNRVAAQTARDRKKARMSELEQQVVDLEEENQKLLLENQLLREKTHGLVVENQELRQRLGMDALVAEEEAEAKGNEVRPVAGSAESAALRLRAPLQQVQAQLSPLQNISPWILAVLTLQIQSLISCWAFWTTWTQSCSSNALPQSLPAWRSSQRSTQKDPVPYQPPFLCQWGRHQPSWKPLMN
Outline: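 Read-out: fluorescent reporter mRNA fragments resolved by capillary electrophoresis after RT-PCR. Human HepG2 liver cells carried transfected cis-promoter reporter units and were exposed to chemicals for 24 hours. Gain or loss of signal fitted relative to DMSO baseline.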

[14] = target: Transcriptional activator Myb (Homo sapiens) (UniProt P10242); experiment: ATG_Myb_CIS: Attagene CIS-FACTORIAL HepG2 Assay for human Myeloblastosis (Myb) Proto-Oncogene Transcription Factor (AID 2282986); details: HepG2 Attagene CIS-FACTORIAL Myb reporter transcription; actives raise or lower the signal
Sequence of Transcriptional activator Myb (Homo sapiens) (P10242 whole entry, looked up): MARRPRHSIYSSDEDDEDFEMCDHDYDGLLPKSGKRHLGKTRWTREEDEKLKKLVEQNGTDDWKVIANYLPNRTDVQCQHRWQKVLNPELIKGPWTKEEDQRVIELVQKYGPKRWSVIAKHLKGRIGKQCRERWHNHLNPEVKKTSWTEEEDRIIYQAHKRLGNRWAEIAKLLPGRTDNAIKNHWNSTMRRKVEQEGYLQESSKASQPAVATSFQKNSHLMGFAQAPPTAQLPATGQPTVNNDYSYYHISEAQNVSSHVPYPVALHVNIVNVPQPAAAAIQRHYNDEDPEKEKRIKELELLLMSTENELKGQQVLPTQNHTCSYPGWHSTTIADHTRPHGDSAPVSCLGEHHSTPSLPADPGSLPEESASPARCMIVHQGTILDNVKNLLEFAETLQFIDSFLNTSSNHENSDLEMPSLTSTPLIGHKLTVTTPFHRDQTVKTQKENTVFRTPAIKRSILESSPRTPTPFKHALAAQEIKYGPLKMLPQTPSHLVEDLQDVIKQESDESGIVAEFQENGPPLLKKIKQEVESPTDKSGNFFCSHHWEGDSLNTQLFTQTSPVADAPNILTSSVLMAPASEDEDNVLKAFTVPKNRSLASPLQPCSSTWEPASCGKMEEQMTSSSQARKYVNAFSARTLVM
Outline: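 Transiently transfected HepG2 cells carrying a multiplexed cis-promoter reporter set report endogenous Myb activity after 24 h compound exposure. Reporter mRNA is read by RT-PCR with capillary electrophoresis of fluorescent products, fitted bidirectionally against DMSO.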

[15] = target: Nuclear respiratory factor 1 (Homo sapiens) (UniProt Q16656); experiment: ATG_NRF1_CIS: Attagene CIS-FACTORIAL HepG2 Assay for human Nuclear Respiratory Factor 1 (NRF1) Orphan Gene (AID 2282987); details: HepG2 NRF1 cis-element reporter, Attagene multiplex; actives raise or lower the signal
Sequence of Nuclear respiratory factor 1 (Homo sapiens) (Q16656 whole entry, looked up): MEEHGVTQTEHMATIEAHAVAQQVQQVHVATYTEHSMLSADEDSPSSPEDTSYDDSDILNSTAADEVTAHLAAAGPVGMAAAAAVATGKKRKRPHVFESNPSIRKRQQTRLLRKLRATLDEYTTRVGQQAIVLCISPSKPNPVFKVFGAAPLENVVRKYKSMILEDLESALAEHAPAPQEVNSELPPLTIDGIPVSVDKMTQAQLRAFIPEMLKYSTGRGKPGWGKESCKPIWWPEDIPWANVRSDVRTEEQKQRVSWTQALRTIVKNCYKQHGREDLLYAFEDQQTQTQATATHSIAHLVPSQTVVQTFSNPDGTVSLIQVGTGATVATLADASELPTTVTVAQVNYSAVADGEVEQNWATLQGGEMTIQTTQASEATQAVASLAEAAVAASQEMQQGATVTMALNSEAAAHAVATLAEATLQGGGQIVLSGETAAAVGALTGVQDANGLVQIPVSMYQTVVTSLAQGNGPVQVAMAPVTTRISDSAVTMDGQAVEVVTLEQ
Outline: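 HepG2 cells transiently transfected with multiple cis-regulated reporter units, exposed 24 h. Reporter mRNAs measured by RT-PCR, fluorescent labelling, HpaI digestion and capillary electrophoresis; bidirectional fitting against DMSO.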

[16] = target: Myc proto-oncogene protein (Homo sapiens) (UniProt P01106); experiment: ATG_Myc_CIS: Attagene CIS-FACTORIAL HepG2 Assay for human Myelocytomatosis (Myc) Proto-Oncogene Transcription Factor (AID 2282990); details: HepG2, Attagene cis-reporter transcription factor activity; actives raise or lower the signal
Outline: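 DMSO-normalised, bidirectionally fitted reporter mRNA signal. HepG2 cells transfected with cis reporter constructs, treated 24 h; transcripts detected by RT-PCR, 6-FAM primer extension and CE.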

[17] = ATG_NRF2_ARE_CIS: Attagene CIS-FACTORIAL HepG2 Assay for human Nuclear Factor Erythroid 2 Related Factor 2 (NFR2) response to Antioxidant Response Elements (ARE) (AID 2282992); details: HepG2 Attagene ARE/NRF2 reporter, transcription factor activity; actives raise or lower the signal;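 as to AC50: reporter mRNA level measured by RT-PCR and capillary electrophoresis fluorescence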
Outline: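 Readout: reporter mRNA quantified by RT-PCR plus FAM-labelled primer extension, HpaI digestion and capillary electrophoresis, 24 h after dosing transfected HepG2 cells. Gain or loss of signal is fitted bidirectionally against DMSO baseline.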

[18] = ATG_Oct_MLP_CIS: Attagene CIS-FACTORIAL HepG2 Assay for human Octamer-Binding Transcription Factor (Oct) (AID 2282993); details: HepG2 Attagene cis-factorial Oct reporter, mRNA; actives raise or lower the signal
Outline: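 Using HepG2 cells bearing transfected cis-reporter constructs, mRNA induction was read after 24 h by fluorescent RT-PCR and capillary electrophoresis, with DMSO defining baseline for gain- or loss-of-signal fits.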

[19] = target: Cellular tumor antigen p53 (Homo sapiens) (UniProt P04637); experiment: ATG_p53_CIS: Attagene CIS-FACTORIAL HepG2 Assay for human p53 Transcription Factor (AID 2282994); details: HepG2 p53 cis-element reporter, Attagene mRNA; actives raise or lower the signal
Sequence of Cellular tumor antigen p53 (Homo sapiens) (P04637 whole entry, looked up): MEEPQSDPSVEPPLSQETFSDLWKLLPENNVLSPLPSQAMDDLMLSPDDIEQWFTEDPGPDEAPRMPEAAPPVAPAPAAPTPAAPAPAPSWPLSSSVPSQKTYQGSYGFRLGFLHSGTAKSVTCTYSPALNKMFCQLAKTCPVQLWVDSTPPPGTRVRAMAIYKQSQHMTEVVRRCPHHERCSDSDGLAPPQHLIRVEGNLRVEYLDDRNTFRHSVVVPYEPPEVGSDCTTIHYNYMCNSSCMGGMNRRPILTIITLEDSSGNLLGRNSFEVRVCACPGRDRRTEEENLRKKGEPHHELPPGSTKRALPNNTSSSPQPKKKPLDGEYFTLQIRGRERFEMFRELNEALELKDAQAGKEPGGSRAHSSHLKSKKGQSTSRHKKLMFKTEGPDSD
Outline: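 Read-out: reporter mRNA by RT-PCR plus capillary electrophoresis with fluorescence detection. Human HepG2 liver cells carried transfected multi-reporter cis-element constructs, dosed 24 h. Gain or loss of signal fitted bidirectionally against DMSO control.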

[20] = ATG_FoxO_CIS: Attagene CIS-FACTORIAL HepG2 Assay for human Forkhead box O (FoxO) (AID 2282943); details: HepG2 Attagene cis-reporter, FoxO element, mRNA; actives raise or lower the signal
Outline: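 24 h chemical exposure, HepG2 with transient cis-MRTU transfection. RNA extraction, oligo(dT) RT, reporter-specific PCR, primer-extension labelling, HpaI digestion, CE fragment analysis; bidirectional fit, DMSO baseline.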

Sequence of Aryl hydrocarbon receptor (Homo sapiens) (P35869 whole entry, looked up): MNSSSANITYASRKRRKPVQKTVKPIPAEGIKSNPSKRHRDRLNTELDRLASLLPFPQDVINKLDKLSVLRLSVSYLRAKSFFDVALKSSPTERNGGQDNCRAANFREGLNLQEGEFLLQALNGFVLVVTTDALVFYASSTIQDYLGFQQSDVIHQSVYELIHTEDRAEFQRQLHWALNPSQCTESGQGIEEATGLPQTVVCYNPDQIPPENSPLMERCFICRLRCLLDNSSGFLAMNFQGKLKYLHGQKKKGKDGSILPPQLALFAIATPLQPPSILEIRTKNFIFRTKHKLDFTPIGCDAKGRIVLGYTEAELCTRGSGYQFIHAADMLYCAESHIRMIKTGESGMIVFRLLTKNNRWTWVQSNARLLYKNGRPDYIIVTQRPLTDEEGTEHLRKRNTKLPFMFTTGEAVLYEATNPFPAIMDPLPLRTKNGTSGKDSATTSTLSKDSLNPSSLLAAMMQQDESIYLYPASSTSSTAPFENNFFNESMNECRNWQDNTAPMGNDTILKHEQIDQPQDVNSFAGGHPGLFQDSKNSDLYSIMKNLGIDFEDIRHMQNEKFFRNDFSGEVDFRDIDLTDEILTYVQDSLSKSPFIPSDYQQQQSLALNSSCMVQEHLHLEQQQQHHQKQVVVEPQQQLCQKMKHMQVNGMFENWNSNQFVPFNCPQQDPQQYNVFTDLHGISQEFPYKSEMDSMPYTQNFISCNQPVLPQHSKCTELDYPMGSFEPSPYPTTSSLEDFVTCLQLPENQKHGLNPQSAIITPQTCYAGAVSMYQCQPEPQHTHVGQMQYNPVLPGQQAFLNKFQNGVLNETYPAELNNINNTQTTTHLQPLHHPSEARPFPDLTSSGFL

CCCCCCC1CCOC1=O (centres undefined)
outcome [1]: inactive
outcome [2]: inactive
outcome [3]: inactive
outcome [4]: inactive
outcome [5]: inactive
outcome [6]: inactive
outcome [7]: inactive
outcome [8]: inactive
outcome [9]: inactive
outcome [10]: inactive
outcome [11]: inactive
outcome [12]: inactive
outcome [13]: inactive
outcome [14]: inactive
outcome [15]: inactive
outcome [16]: inactive
outcome [17]: inactive
outcome [18]: inactive
outcome [19]: inactive

CC1(C)CC(=O)CC(C)(C)N1[O]
outcome [1]: inactive
outcome [2]: inactive
outcome [3]: inactive
outcome [20]: inactive
outcome [4]: inactive
outcome [5]: inactive
outcome [6]: inactive
outcome [7]: inactive
outcome [8]: inactive
outcome [9]: inactive
outcome [10]: inactive
outcome [11]: inactive
outcome [12]: inactive
outcome [13]: inactive
outcome [14]: inactive
outcome [15]: inactive
outcome [16]: inactive
AC50 [17]: 19.8 µM (active)
outcome [18]: inactive
outcome [19]: inactive

CN(N=O)c1ccccc1
outcome [1]: inactive
outcome [2]: inactive
outcome [3]: inactive
outcome [4]: inactive
outcome [5]: inactive
outcome [6]: inactive
outcome [7]: inactive
outcome [8]: inactive
outcome [9]: inactive
outcome [10]: inactive
outcome [11]: inactive
outcome [12]: inactive
outcome [14]: inactive
outcome [15]: inactive
outcome [16]: inactive
outcome [17]: inactive
outcome [18]: inactive

COC(C)(C)CCC[C@H](C)C/C=C/C(C)=C/C(=O)OC(C)C
outcome [1]: inactive
AC50 [2]: 84.6 µM (active)
outcome [20]: inactive
outcome [4]: inactive
outcome [6]: inactive
outcome [7]: inactive
outcome [8]: inactive
outcome [9]: inactive
outcome [10]: inactive
outcome [11]: inactive
outcome [12]: inactive
outcome [13]: inactive
AC50 [14]: 165 µM (active)
outcome [15]: inactive
outcome [16]: inactive
AC50 [17]: 52.8 µM (active)
outcome [18]: inactive
AC50 [19]: 157 µM (active)

Source: PubChem BioAssay (EPA / NIEHS)
